High-throughput results (PubChem)
Most compounds without a hit are left out; they make up all but 5.1% or so of the library.
JMJD2E inh: inhibitors of human JMJD2E histone demethylase. B2RXH2. JMJD2E catalytic domain, FDH-coupled NADH fluorescence (FDH is formaldehyde dehydrogenase). Potency, µM (doses to about 57.1 µM), for inactives: at the top dose activity change, negative = inhibition, hits mostly inhibitors. 230,000 tested, 1.6% active; active = well fitted inhibition curve with a large enough effect, not every such curve was filed as active; inconclusive = small, poorly fitted or top-dose-only effect, or another doubt; inactive = no such curve, though single readings can be large or run the other way;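 also: potency is read from the fitted curve at half-maximal effect; 0% = wells with enzyme and -100% = buffer wells without enzyme; nearly all actives have a fitted effect of over 50% in size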
Target sequence (B2RXH2 1-337 limits assumed): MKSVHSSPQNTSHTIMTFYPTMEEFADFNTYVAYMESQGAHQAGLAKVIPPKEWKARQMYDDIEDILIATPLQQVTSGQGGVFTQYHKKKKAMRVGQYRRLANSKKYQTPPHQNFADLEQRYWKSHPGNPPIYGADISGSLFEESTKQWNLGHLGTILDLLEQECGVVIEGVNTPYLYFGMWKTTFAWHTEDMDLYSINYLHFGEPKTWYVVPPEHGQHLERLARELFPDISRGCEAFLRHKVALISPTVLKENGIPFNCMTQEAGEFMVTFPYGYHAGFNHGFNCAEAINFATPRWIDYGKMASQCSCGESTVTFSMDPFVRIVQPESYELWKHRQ
Tau fibril FP: inhibitors of human tau fibril formation | K18 P301L tau heparin fibrillization, Alexa594 FP, 6 h | Potency, µM (highest dose often 57.7 µM), inactives show at the highest dose activity, negative = inhibition, hits mostly inhibitors | 280,000 tested, 0.39% active; also: potency is read from the fitted curve at half-maximal effect; nearly all actives have a fitted effect of over 55% in size
Target sequence (P10636 561-689 P618L limits assumed): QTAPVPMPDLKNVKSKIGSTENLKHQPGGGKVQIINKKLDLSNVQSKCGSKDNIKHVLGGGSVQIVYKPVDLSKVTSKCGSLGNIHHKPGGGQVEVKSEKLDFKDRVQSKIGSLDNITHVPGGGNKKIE
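Human K18 P301L fragment (15 uM unlabeled plus 0.24 uM Alexa 594-labeled) in 100 mM sodium acetate pH 7 with compound, aggregation induced by 20 uM heparin for 6 hr at 37 C. ThT (30 uM) added for 1 hr, then Alexa 594 FP read.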
PNC inhibitor: blocks assembly of the perinucleolar compartment; PC3M PTB-GFP, PNC prevalence imaging, 16 h; stronger effect = lower value; activity change (PNC), negative = inhibition, % at 10 µM; 140,000 tested, 3.1% active;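 active = readout at or below -70, meaning at least 70% loss of cells showing the perinucleolar compartment, a nuclear body marking cancer cells; inconclusive = readout between -30 and a set limit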;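 also: plate controls were DMSO wells for no effect and camptothecin positive control wells for full effect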
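Compounds are pinned in duplicate onto adhered PC3M cells stably expressing GFP-tagged PTB and incubated 16 h at 37 C. Cells are then fixed, nuclei stained with Hoechst, and PNC-positive cells counted.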
NPSR antagonist: antagonists of human neuropeptide S receptor cAMP signaling; Potency, µM (titrated, usually from 38.3 µM), for inactives: at the highest dose activity change, negative = inhibition, most hits filed as inhibitors; Q6W5P4; 220,000 tested, 1% active; CHO-NPSR cells, cAMP TR-FRET, antagonist mode; also: potency is read from the fitted curve at half-maximal effect; nearly all actives have a fitted effect of over 50% in size
Tau ThT inhib: blocks human tau fibril formation measured by thioflavin T | recombinant tau K18 P301L, heparin-induced fibrillization, ThT fluorescence | Potency, µM (series often up to 57.4 µM), for inactives: at the highest dose activity, negative = inhibition, most hits filed as inhibitors | 270,000 tested, 2.1% active | AID 1460; also: potency is read from the fitted curve at half-maximal effect; nearly all actives have a fitted effect of over 55% in size
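K18 P301L tau (15 uM + 0.24 uM Alexa 594-tagged), heparin 20 uM, NaOAc pH 7, 6 h 37 C; ThT 30 uM, 1 h RT, ex 450/em 510 nm.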
Tau fluor counter: counter-screen for tau fibril formation inhibitors | tau K18 P301L (four-repeat tau fragment) Alexa594 fluorescence, heparin fibrillization | Potency, µM (highest dose often 57.7 µM), inactives show at the highest dose activity change, negative = decrease | 280,000 tested, 0.93% active; also: potency is read from the fitted curve at half-maximal effect; nearly all actives have a fitted effect of over 55% in size
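Human K18 P301L tau (15 uM unlabeled plus 0.24 uM Alexa 594-labeled, final) in 100 mM sodium acetate pH 7 was mixed with compound and 20 uM heparin and incubated 6 hr at 37 C.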
* hit, by the source's call; [ ] = remark or other dose. Unless noted, calls follow the shape of the dose curve; as a rule, active = well fitted curve in the direction sought with a large enough effect; inconclusive = small, poorly fitted or top-dose-only effect, or another doubt; inactive = no such curve, though single readings can be large; an effect the other way counts as inactive or inconclusive. Unless noted, % is scaled to controls: 0 for no effect and ±100 for the full control effect.

For O=C(COC(=O)CC12CC3CC(CC(C3)C1)C2)Nc1ncc(Cl)cc1Cl the results were JMJD2E inh -9%, Tau fibril FP 9%, PNC inhibitor -19, NPSR antagonist -9%[46.1 µM], Tau ThT inhib -14% and Tau fluor counter -18%.
`CCOC(=O)c1c(C)sc(-c2c(-c3ccc(OC)c(F)c3)[nH]c3[nH]c(=O)[nH]c(=O)c23)c1O` gave Tau fibril FP 6%, Tau ThT inhib 0% and Tau fluor counter 3.5µM*[quencher].
`COC(=O)c1c(NC(=O)c2ccoc2C)sc2c1CCC2` gave JMJD2E inh inconclusive, Tau fibril FP -6%, PNC inhibitor -109*, NPSR antagonist -22%[46.1 µM], Tau ThT inhib inconclusive and Tau fluor counter -7%.
CC(=O)c1cccc(NC(=O)c2cc(C)nc3c2c(C)nn3-c2cccc(Cl)c2C)c1 was read as Tau fibril FP -12%, Tau ThT inhib -2% and Tau fluor counter -29%.
N#C/C(=C\c1ccc(-c2ccc(C(=O)O)cc2)o1)C(=O)Nc1ccccc1C(=O)O was read as Tau fibril FP 2%, Tau ThT inhib 2.5µM* and Tau fluor counter -25%.
For C=CC[C@@](C(C)=O)(C(=O)OC)C(NC(=O)OC)c1ccccc1 (some centres undefined) the results were JMJD2E inh 1%, Tau fibril FP -13%, Tau ThT inhib -4% and Tau fluor counter -7%.
Screening Cc1ccc(CSc2cn(CCNC(=O)c3cccs3)c3ccccc23)cc1 returned Tau fibril FP -6%, Tau ThT inhib inconclusive and Tau fluor counter 8.9µM*[quencher].
COc1ccc2cc(C(=O)NCc3ccccc3)c(=Nc3ccc(C(=O)O)cc3)oc2c1 was read as JMJD2E inh inconclusive, Tau fibril FP 9%, NPSR antagonist -51%, Tau ThT inhib inconclusive and Tau fluor counter 10%.
Cc1ccc(C(=O)NC(C#N)=C(Cl)Cl)cc1 was read as JMJD2E inh -24%, Tau fibril FP inconclusive, NPSR antagonist -28%, Tau ThT inhib 25µM* and Tau fluor counter -10%.
`Cn1c2c(c(=O)[nH]c1=O)C(c1ccc(O)cc1)C1=C(N2)c2ccccc2C1=O` (centres undefined) gave JMJD2E inh -5%, Tau fibril FP 4%, NPSR antagonist -58%, Tau ThT inhib 22µM* and Tau fluor counter inconclusive.
Screening Cc1ccc(Oc2ccc(NC(=O)c3ccco3)cc2)cc1 returned JMJD2E inh 9%, Tau fibril FP -13%, PNC inhibitor 12, NPSR antagonist -11%[7.67 µM], Tau ThT inhib -9% and Tau fluor counter -29%.
Screening Nc1nonc1C(=O)N/N=C/c1cc(Br)ccc1O returned JMJD2E inh 3.5µM*, Tau fibril FP 9%, NPSR antagonist -14%, Tau ThT inhib inconclusive and Tau fluor counter -11%.
Screening COc1cccc(CC(=O)Nc2ccc3nc(Nc4cccc(C(F)(F)F)c4)cc(C)c3c2)c1 returned Tau fibril FP inconclusive, Tau ThT inhib inconclusive and Tau fluor counter 7.1µM*[quencher].
For O=S(=O)(c1ccccc1)c1nnn2c1nc(NC1CCCCC1)c1sccc12 the results were Tau fibril FP -9%, Tau ThT inhib 11% and Tau fluor counter -5%.
`COc1cc(/C=C2\SC(=O)N(Cc3ccc(Cl)cc3)C2=O)cc([N+](=O)[O-])c1O` gave JMJD2E inh inconclusive, Tau fibril FP -3%, NPSR antagonist -20%, Tau ThT inhib 13µM* and Tau fluor counter -30%.
For CCOC(=O)c1c(C)c(-c2ccccc2)n(CC(=O)Nc2cccc(F)c2)c1C the results were Tau fibril FP -13%, Tau ThT inhib -7% and Tau fluor counter inconclusive.
`O=C(N/N=C/c1ccc(-c2ccc(S(=O)(=O)Nc3ncccn3)cc2)o1)c1cc2ccccc2cc1O` gave JMJD2E inh inconclusive, Tau fibril FP inconclusive, PNC inhibitor inconclusive, NPSR antagonist -18%[46.1 µM], Tau ThT inhib 14µM* and Tau fluor counter inconclusive.
For CCOC(=O)c1c(CSC(=N)N)n(-c2ccc(Br)cc2)c2cc(Br)c(OC(C)=O)cc12 the results were JMJD2E inh inconclusive, Tau fibril FP inconclusive, PNC inhibitor 30, NPSR antagonist 10µM*, Tau ThT inhib 16µM* and Tau fluor counter inconclusive.
`O=C1C=C(Nc2ccc(O)cc2)C(=O)c2ccccc21` gave JMJD2E inh 3%, Tau fibril FP inconclusive, NPSR antagonist 38%, Tau ThT inhib 13µM* and Tau fluor counter 16µM*[quencher].
Screening Cc1nc2c(cc1C(=O)N/N=C/c1ccc(O)c(O)c1)c(=O)n(C)c(=O)n2C returned JMJD2E inh inconclusive, Tau fibril FP 14%, PNC inhibitor -89*, NPSR antagonist 12%, Tau ThT inhib -9% and Tau fluor counter -18%.
CN(CCC#N)C(=O)COC(=O)c1c2c(nc3ccccc13)/C(=C/c1ccco1)CC2 was read as JMJD2E inh 25µM*, Tau fibril FP inconclusive, PNC inhibitor 17, NPSR antagonist -15%, Tau ThT inhib inconclusive and Tau fluor counter inconclusive.
For Cc1cc2nc(N)sc2cc1C the results were JMJD2E inh 8%, Tau fibril FP 3%, PNC inhibitor -91*, NPSR antagonist 10%[46.1 µM], Tau ThT inhib -4% and Tau fluor counter 0%.
Screening CC(C)c1ccc(NS(=O)(=O)c2ccc3[nH]cc(C(=O)NC4CCCCC4)c(=O)c3c2)cc1 returned Tau fibril FP 3.5µM*, Tau ThT inhib inconclusive and Tau fluor counter inconclusive.
`O=C1OC2(c3ccc(O)cc3Oc3cc(O)ccc32)c2ccccc21` gave Tau fibril FP 4%, Tau ThT inhib inconclusive and Tau fluor counter -10%.
CCc1ccc2oc(C(=O)Nc3ccccc3C(=O)OC)cc(=O)c2c1 was read as Tau fibril FP -4%, Tau ThT inhib -8% and Tau fluor counter -13%.
Screening Cc1ccc(C(=O)c2oc3ccccc3c2NC(=O)COc2ccccc2C)cc1 returned Tau fibril FP -4%, Tau ThT inhib 2% and Tau fluor counter -4%.
Screening Fc1c(F)c(F)c(/C=N/NC(=S)Nc2cccnc2)c(F)c1F returned JMJD2E inh 1%, Tau fibril FP -6%, NPSR antagonist inconclusive, Tau ThT inhib -16% and Tau fluor counter -12%.
O=C(O)CCc1nn2cc(-c3ccccc3)nc2[nH]c1=O was read as JMJD2E inh inconclusive, Tau fibril FP 1%, PNC inhibitor -100*, NPSR antagonist 9%[46.1 µM], Tau ThT inhib -9% and Tau fluor counter -1%.
Screening COc1ccccc1Nc1nc(NCC(C)C)nc(N)c1[N+](=O)[O-] returned JMJD2E inh -6%, Tau fibril FP -15%, NPSR antagonist -37%, Tau ThT inhib inconclusive and Tau fluor counter inconclusive.
